Assay outcomes (PubChem)
A selection: hits, their analogues and other compounds. The true share with any hit is near 2.4%.
CRFBP-R2 block: CRF-BP/CRF-R2 complex antagonism; HEK293 CRF-R2/CRF-BP, CRF-induced calcium fluorescence; inhibition, % at 11.8 µM; 350,000 tested, 0.59% active;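 active means inhibition of the ligand-induced calcium signal above about 50% at the single tested concentration, limit read from the data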
TLR9-MyD88 block: blocks human TLR9 binding to MyD88; Q9NR96+Q99836; 340,000 tested, 0.21% active; AID 504734; inhibition, % at 4.98 µM; CHO BLA complementation TLR9-MyD88, CCF4 FRET ratio;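 active means inhibition above the mean over all tested compounds plus 3 SD, cut at about 21% in these data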;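 further: 0% = DMSO only wells and 100% = clavulanate BLA inhibitor control wells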
NOD2 RIPK2 PPI: blocks binding of human NOD2 to RIPK2; CHO BLA complementation NOD2-RIPK2, CCF4 ratio; inhibition, % at 4.98 µM; 360,000 tested, 0.38% active; AID 624267; in the data active means inhibition above about 21%;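 further: 0% = vehicle only and 100% = reference blocker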
ABHD5-PLIN5 inh: blocks binding of human ABHD5 to perilipin-5. 360,000 tested, 0.78% active. inhibition, % at 4 µM. Split G. princeps luciferase complementation, luminescence, 4 h. Q00G26+Q8WTS1;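 active means inhibition above the mean inhibition across every tested compound plus 3 SD, cut at about 22% in these data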;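 further: 0% = DMSO only wells and the 100% control is not disclosed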
HTR2A ag: agonists of mouse serotonin 5-HT2A receptor (HTR2A); P35363; CHO-K1 mHTR2A beta-arrestin complementation, luminescence; percent of 30 µM serotonin response; activation, % at 7.6 µM; 360,000 tested, 0.66% active; AID 624169;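 active means activation above a run cutoff, the mean activation of all tested compounds plus 3 SD, cut at about 14% in these data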;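 further: 0% = plate median of compound wells and 100% = 30 µM serotonin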
TLR4-MyD88 BLA: blocks binding of human TLR4 to MyD88; O00206+Q99836; HeLa CL3-4 TLR4/MyD88 BLA complementation, FRET ratio; inhibition, % at 8.4 µM; 200,000 tested, 0.18% active; AID 861; in the data active means inhibition above about 25%;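 further: 0% = vehicle and 100% = reference inhibitor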
OPRM1 ag: OPRM1 agonism in mouse HTR2A counterscreen | shares compounds with HTR2A ag | activation, % at 9.3 µM | U2OS OPRM1 beta-arrestin PathHunter, luminescence; DMSO 0%, DAMGO 9.3 µM 100% | 2,300 tested, 5.3% active;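 active means mean activation above the mean of DMSO-only wells plus 3 SD, cut at about 0.5% in these data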
m5-HT2A ag conf: mouse HTR2A agonism confirmed. 2,300 tested, 19% active. shares compounds with HTR2A ag. activation, % at 7.6 µM. CHO-K1 PathHunter beta-arrestin recruitment, luminescence; DMSO 0%, 30 µM serotonin 100%. AID 624381;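 active means mean activation across triplicates above the hit threshold derived in the original primary screen, cut at about 15% in these data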
* marks the source's active call; other numbers are inactive results.

`O=C(OCc1cn([C@H]2CN(C(=O)C3CCCCC3)[C@@H](c3ccccc3)C[C@@H]2O)nn1)c1ccccc1` gave CRFBP-R2 block -9.9, TLR9-MyD88 block -19.5, NOD2 RIPK2 PPI -4.6, ABHD5-PLIN5 inh -9.7 and HTR2A ag 3.3.
CC(C)C(=O)Nc1cccc(-c2nc3ncccc3o2)c1 was read as CRFBP-R2 block 4.9, TLR9-MyD88 block -1.6, NOD2 RIPK2 PPI -7.8, ABHD5-PLIN5 inh 0.7, HTR2A ag 25.6*, OPRM1 ag -0.5 and m5-HT2A ag conf 3.0.
COC(=O)c1c(C)[nH]c(C(=O)OC(C)C(=O)NC2CCCCC2C)c1C (stereo not given) was read as CRFBP-R2 block 19.2, TLR9-MyD88 block 3.0, NOD2 RIPK2 PPI -13.7, ABHD5-PLIN5 inh 5.9 and HTR2A ag -0.4.
CCOC(=O)C1=CCN(Cc2ccccc2)CC1 was read as CRFBP-R2 block -2.6, TLR9-MyD88 block 9.3, NOD2 RIPK2 PPI -1.6, ABHD5-PLIN5 inh 2.8, HTR2A ag 18.6*, OPRM1 ag -0.3 and m5-HT2A ag conf 80.1*.
c1ccc(N2[C@@H]3c4ccccc4C[C@H]2c2ccccc23)cc1 was read as NOD2 RIPK2 PPI -12.6, ABHD5-PLIN5 inh -5.8 and HTR2A ag -0.1.
`COc1ccc(NC(=O)c2cc(-c3cc(F)ccc3OC)n[nH]2)cn1` gave NOD2 RIPK2 PPI -3.0, ABHD5-PLIN5 inh 1.6 and HTR2A ag -3.7.
For NS(=O)(=O)c1ccc(CCNc2nn3c(-c4cccc(OC(F)(F)F)c4)cnc3s2)cc1 the results were NOD2 RIPK2 PPI -14.7, ABHD5-PLIN5 inh -12.0 and HTR2A ag -3.9.
Screening Cc1cc(C)cc(Cn2cc(CN3CC(N4CCN(Cc5ccccc5F)CC4)CS3(=O)=O)nn2)c1 (stereo not given) returned NOD2 RIPK2 PPI -4.0, ABHD5-PLIN5 inh 0.3, HTR2A ag 14.9*, OPRM1 ag -0.3 and m5-HT2A ag conf 5.4.
`CCN(CC(=O)NCc1ccc(F)cc1)C(=O)c1ccc(C(=O)c2ccccc2)cc1` gave CRFBP-R2 block -0.6, TLR9-MyD88 block -7.1, NOD2 RIPK2 PPI 3.3, ABHD5-PLIN5 inh 6.8 and HTR2A ag 1.9.
`CCOc1ccc(C(=O)Nc2c3c(nn2-c2cccc(C)c2C)CS(=O)C3)cc1` (stereo not given) gave CRFBP-R2 block 6.6, TLR9-MyD88 block 7.9, NOD2 RIPK2 PPI -11.7, ABHD5-PLIN5 inh 3.4, HTR2A ag 17.2*, TLR4-MyD88 BLA 7.7, OPRM1 ag -0.3 and m5-HT2A ag conf 2.2.
COc1cc(CN2CCN(Cc3c[nH]c4ccccc34)CC2CCO)cc(OC)c1 (stereo not given) was read as CRFBP-R2 block -14.3, TLR9-MyD88 block -3.8, NOD2 RIPK2 PPI 1.8, ABHD5-PLIN5 inh 2.0, HTR2A ag 19.4*, OPRM1 ag -0.5 and m5-HT2A ag conf 4.8.
`Cn1cccc1C(=O)NCCc1ccccc1` gave CRFBP-R2 block -3.8, TLR9-MyD88 block -3.1, NOD2 RIPK2 PPI 2.4, ABHD5-PLIN5 inh 13.2 and HTR2A ag 5.7.
`COc1ccc(CN2CCN(C(=O)c3ccco3)CC2)cc1OCc1ccccc1` gave CRFBP-R2 block 3.4, TLR9-MyD88 block 1.1, NOD2 RIPK2 PPI -5.0, ABHD5-PLIN5 inh -0.3, HTR2A ag 19.5*, TLR4-MyD88 BLA -6.7, OPRM1 ag -0.6 and m5-HT2A ag conf 74.2*.
`O=C(Nc1nnc(C2CC2)s1)c1cc(S(=O)(=O)N2CCCCC2)ccc1N1CCOCC1` gave CRFBP-R2 block 18.1, TLR9-MyD88 block -7.3, NOD2 RIPK2 PPI -10.3, ABHD5-PLIN5 inh -3.5, HTR2A ag 23.9*, OPRM1 ag -0.5 and m5-HT2A ag conf -3.0.
